Test results as given in the supplement of paper PMC6089552.
In all, about 3,200 compounds went through this assay and about 300 (9.4%) showed activity. The full list was thinned out, with actives kept by preference.

Tested on: A673/TR/shEF
Experiment: cell viability (LOESS-normalised, relative to median of negative controls) (log2 ratio); higher = more viable cells (less compound effect), active = hit call of the paper (over 3 MAD below the median)
Conditions: treatment time: 72 h
Summary of the method: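 A673/TR/shEF Ewing sarcoma cells (1,500 per well, 384-well plates) were grown with or without doxycycline to induce EWS-FLI1 shRNA knockdown, starting 24 h before compounds. Library compounds at two or more concentrations, with DMSO controls, were added for three days. Cell viability was read by CellTiter-Glo luminescence on an Envision reader, then LOESS-corrected per plate, divided by the median of negative controls and log2-transformed. Hits were wells at least three median absolute deviations from the median of all screened wells.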

[1] = 0.25 µM, library screen: screen1, EWS-FLI1 expression: high (no doxycycline)
[2] = 0.25 µM, library screen: screen1, EWS-FLI1 expression: low (doxycycline-induced shRNA knockdown)
[3] = 2.5 µM, library screen: screen1, EWS-FLI1 expression: high (no doxycycline)
[4] = 2.5 µM, library screen: screen1, EWS-FLI1 expression: low (doxycycline-induced shRNA knockdown)
[5] = 0.103 µM, library screen: screen3, EWS-FLI1 expression: high (no doxycycline)
[6] = 0.103 µM, library screen: screen3, EWS-FLI1 expression: low (doxycycline-induced shRNA knockdown)
[7] = 0.308 µM, library screen: screen3, EWS-FLI1 expression: high (no doxycycline)
[8] = 0.308 µM, library screen: screen3, EWS-FLI1 expression: low (doxycycline-induced shRNA knockdown)
[9] = 0.926 µM, library screen: screen3, EWS-FLI1 expression: high (no doxycycline)
[10] = 0.926 µM, library screen: screen3, EWS-FLI1 expression: low (doxycycline-induced shRNA knockdown)
[11] = 2.8 µM, library screen: screen3, EWS-FLI1 expression: high (no doxycycline)
[12] = 2.8 µM, library screen: screen3, EWS-FLI1 expression: low (doxycycline-induced shRNA knockdown)
[13] = 8.3 µM, library screen: screen3, EWS-FLI1 expression: high (no doxycycline)
[14] = 8.3 µM, library screen: screen3, EWS-FLI1 expression: low (doxycycline-induced shRNA knockdown)
[15] = 25 µM, library screen: screen3, EWS-FLI1 expression: high (no doxycycline)
[16] = 25 µM, library screen: screen3, EWS-FLI1 expression: low (doxycycline-induced shRNA knockdown)
[17] = 0.25 µM, library screen: screen2, EWS-FLI1 expression: high (no doxycycline)
[18] = 0.25 µM, library screen: screen2, EWS-FLI1 expression: low (doxycycline-induced shRNA knockdown)
[19] = 2.5 µM, library screen: screen2, EWS-FLI1 expression: high (no doxycycline)
[20] = 2.5 µM, library screen: screen2, EWS-FLI1 expression: low (doxycycline-induced shRNA knockdown)

Measured: cell viability (log2)

C=CCN1C(=O)C(=C2C(=O)N(C)c3ccccc32)SC1=S
inactive: [1] 0.145 | [2] 0.0841 | [3] 0.0806 | [4] 0.0634

CC1(C)C[C@H](O)[C@]23CC[C@@H](O)[C@@](C)(CC[C@@H]12)C3
inactive: [1] 0.155 | [2] 0.054 | [3] 0.181 | [4] 0.0139

C=CCNc1nc2ccccn2c(=O)c1/C=C1\SC(=S)N(CCc2ccccc2)C1=O
inactive: [1] 0.071 | [2] 0.0307 | [3] 0.121 | [4] 0.134

CCOC(=O)c1c[nH]c2c(Cl)c(Cl)ccc2c1=O
inactive: [1] 0.0772 | [2] 0.122 | [3] 0.11 | [4] 0.176

O=C(O)c1ccc(O)c2c1C(=O)c1cc(O)cc(O)c1C2=O
inactive: [1] 0.0473 | [2] -0.0191 | [3] 0.0745 | [4] 0.0247

COc1cc(CN2CCN(Cc3cccnc3)CC2)cc(OC)c1OC
inactive: [1] 0.0843 | [2] 0.0394 | [3] 0.126 | [4] 0.144

COC(=O)Nc1ccc(-c2nc(N3CCOCC3)c3cnn(C4CCN(C(=O)OC)CC4)c3n2)cc1
active: [11] -0.281 | [12] -0.237 | [13] -0.419 | [14] -0.244 | [15] -0.744 | [16] -0.369
inactive: [5] -0.0923 | [6] 0.0164 | [7] -0.0767 | [8] -0.0949 | [9] -0.134 | [10] -0.0918

COC(=O)Nc1ccc(-c2nc(N3CCOCC3)c3cnn(C4CCN(Cc5cccnc5)CC4)c3n2)cc1
inactive: [5] -0.0181 | [6] 0.0282 | [7] -0.00456 | [8] -0.0439 | [9] -0.169 | [10] -0.0706
active: [11] -0.33 | [12] -0.297 | [13] -0.973 | [14] -0.691 | [15] -1.84 | [16] -1.76

COc1cc(OC)c(OC)cc1CN1CCN(Cc2cccnc2)CC1
inactive: [1] 0.0812 | [2] 0.0446 | [3] 0.193 | [4] 0.00403

COc1cc(/C=C/C(=O)/C=C(O)/C=C/c2ccc(O)c(OC)c2)ccc1O
inactive: [1] 0.0822 | [2] 0.0311 | [3] 0.0603 | [4] -0.0173

COC(=O)c1c(C)c2c(c(C)c1OC(C)=O)OC(=O)c1c(C)c(Cl)c(OC(C)=O)c(Cl)c1O2
inactive: [1] 0.0638 | [2] 0.0229 | [3] 0.0457 | [4] -0.0376

C/C1=C2N=C(/C=C3N=C(/C(C)=C4\[N-]C(C(CC(N)=O)C4(C)CCC(=O)NCC(C)OP(=O)([O-])OC4C(CO)OC(n5cnc6cc(C)c(C)cc65)C4O)C4(C)N=C1C(CCC(N)=O)C4(C)CC(N)=O)C(CCC(N)=O)C\3(C)C)C(CCC(N)=O)C/2(C)CC(N)=O.[Co+3] (configuration not stated)
inactive: [1] -0.0019 | [2] 0.0391 | [3] 0.0729 | [4] 0.0491

COc1cc(CN2CCN(Cc3cccc(Cl)c3)CC2)c([N+](=O)[O-])cc1OC
inactive: [1] 0.103 | [2] 0.0472 | [3] 0.18 | [4] 0.111

CCc1c(C)c(C#N)c2nc3ccccc3n2c1N1CCN(C)CC1
inactive: [1] 0.145 | [2] 0.157 | [3] 0.118 | [4] 0.0375

COc1cc(/C=C(\C#N)C(=O)c2ccc(O)c(O)c2)cc(I)c1O
inactive: [17] 0.152 | [18] 0.068 | [19] 0.173 | [20] -0.0106

N#C/C(=C\c1c[nH]c2ccccc12)C(=O)c1ccc(O)c(O)c1
inactive: [17] 0.155 | [18] 0.0215 | [19] 0.202 | [20] 0.127

N#C/C(=C\c1ccc(O)c(O)c1)C(=O)c1ccc(O)c(O)c1
active: [17] -0.567 | [18] -0.546 | [19] -2.72 | [20] -2.83

N#C/C(=C\c1ccc(O)c(O)c1)C(N)=O
0.319: [1]
active: [3] -0.381 | 25 µM, library screen: screen1, EWS-FLI1 expression: high (no doxycycline) -0.224
inactive: 0.025 µM, library screen: screen1, EWS-FLI1 expression: high (no doxycycline) 0.246 | 0.025 µM, library screen: screen1, EWS-FLI1 expression: low (doxycycline-induced shRNA knockdown) 0.0278 | [2] 0.0878 | [4] 0.0598 | 25 µM, library screen: screen1, EWS-FLI1 expression: low (doxycycline-induced shRNA knockdown) 0.125

N#C/C(=C\c1ccc(O)c(O)c1)C(=O)NCCCNC(=O)/C(C#N)=C/c1ccc(O)c(O)c1
inactive: [17] 0.153 | [18] 0.132 | [19] 0.199 | [20] 0.0575

c1coc(CN2CCN(Cc3ccc4ccccc4c3)CC2)c1
inactive: [1] 0.0477 | [2] 0.0071 | [3] 0.142 | [4] 0.0832

COc1ccc2c(c1)CCC1C2CCC2(C)C1C[C@@H](O)[C@@H]2O (some centres not stated)
inactive: [1] 0.105 | [2] 0.0162 | [3] 0.204 | [4] -0.0118

OC[C@H]1O[C@@H](n2cnc3c(NCCc4ccccc4)ncnc32)C(O)[C@H]1O (some centres not stated)
inactive: [17] 0.15 | [18] 0.163 | [19] 0.0914 | [20] 0.0608

O=C(O)CCC(=O)OCC(NC(=O)C(Cl)Cl)C(O)c1ccc([N+](=O)[O-])cc1 (configuration not stated)
inactive: 0.025 µM, library screen: screen2, EWS-FLI1 expression: high (no doxycycline) 0.127 | 0.025 µM, library screen: screen2, EWS-FLI1 expression: low (doxycycline-induced shRNA knockdown) 0.0706 | [1] -0.0271 | [2] 0.0474 | [17] 0.193 | [18] -0.0115 | [3] 0.0762 | [4] 0.177 | [19] 0.153 | [20] 0.083 | 25 µM, library screen: screen2, EWS-FLI1 expression: high (no doxycycline) 0.0706 | 25 µM, library screen: screen2, EWS-FLI1 expression: low (doxycycline-induced shRNA knockdown) 0.0478

O=c1c(O)c(-c2cc(O)c(O)c(O)c2)oc2cc(O)ccc12
inactive: [1] 0.128 | [2] -0.0317 | [3] 0.0648 | [4] 0.111

COc1cc(CN2CCN(Cc3cccc(F)c3)CC2)cc2c1OCO2
inactive: [1] 0.0873 | [2] 0.0661 | [3] 0.0312 | [4] 0.0566

COc1ccc(-c2ccc3c(N4CCOC[C@@H]4C)nc(N4CCOC[C@@H]4C)nc3n2)cc1CO
active: [5] -0.268 | [6] -0.292 | [7] -0.621 | [8] -0.525 | [9] -1.05 | [10] -0.821 | [11] -1.66 | [12] -1.37 | [13] -1.89 | [14] -1.59 | [15] -1.94 | [16] -1.78

COc1ccc(-c2ccc3c(N4CCOCC4)nc(N4C[C@@H](C)O[C@@H](C)C4)nc3n2)cc1CO
active: [11] -0.379 | [12] -0.377 | [13] -0.748 | [14] -0.617 | [15] -1.51 | [16] -1.39
inactive: [5] -0.102 | [6] -0.0255 | [7] -0.124 | [8] -0.0614 | [9] -0.171 | [10] -0.169
